TEAD-YAP block = TEAD-YAP interaction inhibition | HEK-TIYL cells, TEAD-Gal4/YAP UAS-luciferase luminescence | inhibition, % at 9.12 µM | 640,000 compounds, 1.4% hits; in the data active means inhibition above about 32%;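 further: 0% = median of test compound wells and 100% = reference inhibitor wells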
GPR151 ag = human GPR151 activation. activation, % at 11.2 µM. PathHunter beta-arrestin GPR151 cells, luminescence. Q8TDV0. AID 1508602. 650,000 compounds, 1% hits; in the data active means activation above about 4.9%;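 further: 0% = median of compound wells and 100% = cells with positive control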
MITF inh = inhibitors of human MITF; O75030; AlphaScreen MITF homodimerization, bead proximity signal; inhibition, % at 2.6 µM; 650,000 compounds, 0.91% hits; in the data active means inhibition above about 50%;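 further: 0% = vehicle wells with protein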
FBW7 act = human FBW7 E3 ligase activation, primary screen. Q969H0. AlphaScreen FBW7–phospho-cyclin E peptide binding, activator screen. normalized activity (activation), % at 26.1 µM. 650,000 compounds, 0.13% hits. AID 1259310; in the data active means normalized activity above about 1.9%;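 further: purified mutant Fbw7 with reduced substrate affinity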
Target sequence (Q969H0 whole entry, looked up): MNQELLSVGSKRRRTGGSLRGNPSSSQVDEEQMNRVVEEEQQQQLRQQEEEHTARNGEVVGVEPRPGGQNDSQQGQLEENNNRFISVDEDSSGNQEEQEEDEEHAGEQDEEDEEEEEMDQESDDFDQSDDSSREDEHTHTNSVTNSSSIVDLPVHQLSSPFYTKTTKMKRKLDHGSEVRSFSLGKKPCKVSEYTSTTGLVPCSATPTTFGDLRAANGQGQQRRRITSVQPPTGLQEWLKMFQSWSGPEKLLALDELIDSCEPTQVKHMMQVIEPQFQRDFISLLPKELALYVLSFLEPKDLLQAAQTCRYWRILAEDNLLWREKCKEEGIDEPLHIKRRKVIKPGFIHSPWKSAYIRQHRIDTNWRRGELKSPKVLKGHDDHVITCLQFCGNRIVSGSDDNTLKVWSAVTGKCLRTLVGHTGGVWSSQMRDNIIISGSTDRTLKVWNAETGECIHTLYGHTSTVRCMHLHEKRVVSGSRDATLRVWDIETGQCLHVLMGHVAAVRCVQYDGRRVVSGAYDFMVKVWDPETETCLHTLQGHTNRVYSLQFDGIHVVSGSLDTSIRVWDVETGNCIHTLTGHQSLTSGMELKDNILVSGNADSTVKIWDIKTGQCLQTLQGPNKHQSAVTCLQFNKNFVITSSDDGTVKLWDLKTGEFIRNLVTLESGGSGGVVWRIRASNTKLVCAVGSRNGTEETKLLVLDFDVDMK
GPR151 confirm = confirmation of human GPR151 activators; 6,700 tested, under 10 active; activation, % at 11.2 µM; GPR151 PathHunter beta-arrestin cells, luminescence, 90 min; % of EA-reagent control over plate median; shares compounds with GPR151 ag; AID 1508609;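 active means mean percent activation across replicates above the confirmation screen cutoff of 4.91%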
GPR119 counter = GPR119 activation, counter-screen for GPR151 activators; shares compounds with GPR151 ag; GPR119 PathHunter beta-arrestin cells, luminescence, 90 min; 0 = compound-well median, 100 = enzyme-acceptor control; activation, % at 11.2 µM; 6,700 compounds, 0.3% hits;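 active means mean percent activation in the counterscreen above 29.09%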;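 further: counterscreen on off-target GPR119 to flag nonselective hits from the GPR151 activator screen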
Numbers without * were called inactive; . = no result given; ! = a repeat was not active. In the library only some 3.4% were active in any assay of this set; here they are far more common.

SMILES	TEAD-YAP block	GPR151 ag	MITF inh	FBW7 act	GPR151 confirm	GPR119 counter
COc1ccc2oc(=O)c(C(=O)NCCN3CCOCC3)cc2c1	-4.3	-0.1	21.9	0.0	.	.
CN(C)CCCN(C(=O)c1cccs1)c1nc2ccc(Cl)cc2s1	-7.8	0.3	1.9	0.0	.	.
O=C(c1ccccc1)c1cc(Cl)ccc1NC(=O)C1CC=CCC1C(=O)O (configuration not stated)	7.3	0.3	13.5	0.3	.	.
CCCCN1C(=O)SC(Nc2ccc(F)cc2)C1=O (configuration not stated)	2.6	8.2*	6.3	0.1	-1.7	-6.9
COc1ccc(S(=O)(=O)Nc2ccccc2C(=O)NC(C)C)cc1OC	-0.5	18.4*	-1.6	-0.1	0.5	6.1
COc1ccc(/C=N/Nc2ccc3ccccc3n2)cc1	-38.8	-0.6	-4.6	-0.1	.	.
O=C(c1cccc(I)c1)N1CCN(c2ccccc2O)CC1	-5.7	-1.0	-2.4	0.2	.	.
CCOC(=O)CNC(=O)CSc1nnc(NC(=O)C(C)(C)C)s1	10.4	5.2*	-1.2	0.4	1.4	15.5
CC(=O)Nc1ccc(NC(=O)c2ccc(C(=O)c3ccccc3)cc2)cc1	-7.6	-0.2	-7.9	0.0	.	.
CC1=C2C(O)C(=O)OC3CC4C(C)(C)C(=O)C=C[C@]4(C)C(CC1)[C@]23C (some centres not stated)	-6.4	6.0*	-3.5	0.0	-0.3	7.4
O=C(O)CSc1ccc(S(=O)(=O)Nc2cccc(C(F)(F)F)c2)cc1[N+](=O)[O-]	-1.5	-0.2	-8.7	0.1	.	.
CCC(Sc1nc2ccccc2c2nc(C)nn12)C(=O)NCc1ccco1 (configuration not stated)	1.5	8.7*	10.9	0.0	0.0	10.9
CCn1c(Sc2ccc(C=O)cc2[N+](=O)[O-])nnc1-c1ccco1	1.4	-0.6	4.0	-0.1	.	.
COc1ccc(CNn2c(-c3cc(OC)c(OC)c(OC)c3)nc3ccccc3c2=O)cc1	1.6	-0.5	3.0	0.3	.	.
COc1ccc(CNC2C3CC4CC(C3)CC2C4)c(OC)c1 (configuration not stated)	5.5	5.6*	5.0	0.1	0.2	-5.6
CCCOC(=O)C1=C(C)NC2=C(C(=O)CCC2)C1c1cccnc1 (configuration not stated)	2.0	6.1*!	1.5	-0.1	1.0	2.6
CCOc1cccc2sc(NC(=O)c3ccc(Cl)s3)nc12	-10.3	0.6	-3.2	0.3	.	.
CCCC(=O)Nc1sc(C)c(CC)c1C(=O)OCC	8.4	13.4*	-4.2	0.0	0.4	-8.3
O=C(Nc1cc(Cl)c(Cl)cc1Cl)c1cnc2n(c1=O)CCS2	11.1	7.7*	-7.0	0.2	0.2	9.4
Cc1[nH]c2ccc(CNC(=O)Nc3ccc(F)cc3F)cc2c1C	5.6	5.9*	6.2	0.0	-0.6	-6.3
CC1CCCC(C)N1NC(=S)Nc1ccccc1 (configuration not stated)	8.1	4.9*	4.7	-0.1	-1.0	-12.8
Cc1csc(SCC(=O)Nc2ccccn2)n1	-3.4	6.2*	2.0	0.0	-0.8	-11.7
Cc1ccc(CCNC(=O)CN2CCN(Cc3cccc(C)c3)C2=O)cc1	7.6	5.5*	-3.8	0.3	-0.1	-12.4
CCOC(=O)CSc1nc2c(c(=O)n1Cc1ccco1)C1(CCCCC1)Cc1ccccc1-2	-9.8	-0.6	-7.4	0.1	.	.
COC(=O)c1cc2c(N3CCC(Cc4ccccc4)CC3)ncnc2s1	-1.9	5.5*	5.5	-0.2	1.8	6.1
SMILES	TEAD-YAP block	GPR151 ag	MITF inh	FBW7 act	GPR151 confirm	GPR119 counter
CC(C)(C)NC(=O)NC(=O)COC(=O)Cn1cnc2ccccc2c1=O	2.4	6.8*	3.8	-0.2	-0.4	1.9
CNC(=O)c1cc2cc(Br)ccc2oc1=O	-6.8	-0.6	-0.1	0.0	.	.
Cc1ccc(N2C(=O)CN(S(C)(=O)=O)CC2(C)C(=O)NC2CCCCC2)cc1C (configuration not stated)	0.9	5.1*	2.5	-0.2	0.8	-9.1
CCOC(=O)c1c(N)sc(C(=O)OC)c1CC(=O)OC	6.6	2.2	0.4	0.1	.	.
CCC1CCCCN1S(=O)(=O)c1ccc(C(=O)Nc2nccs2)cc1 (configuration not stated)	-1.4	5.1*	-4.0	0.4	-0.2	1.6
Cc1nc(N2CCOCC2)c2cc(C)sc2n1	-9.5	0.1	-7.9	-0.1	.	.
O=c1c(NCCc2ccccc2)c(-c2ccc(Cl)cc2)c1=O	9.9	1.1	11.5	0.3	.	.
O=P1(N/N=C/c2ccc(F)cc2)C=C(c2ccccc2)OC(c2ccccc2)=C1	6.5	-0.8	7.2	0.5	.	.
O=C(/C=C/c1ccc([N+](=O)[O-])cc1)OCC(=O)c1ccccc1	4.1	0.0	-7.8	-0.2	.	.
C/C(=N\NC(=O)c1ccc(Br)cc1)c1ccco1	3.0	3.2	6.3	0.2	.	.
COc1ccc(S(=O)(=O)n2nc(C)cc2C)cc1	0.3	5.0*	-0.5	0.7	0.0	-2.7
COc1ccc(Cl)cc1NS(=O)(=O)c1ccc(F)cc1	-10.4	-0.6	-13.2	-0.2	.	.
COc1ncc(-c2cncc(-c3cccc(O)c3)n2)c(OC)n1	-32.6	12.6*	7.4	-0.1	1.1	6.0
Cc1noc(C)c1-c1nc2ncnc(NC3CC3)c2[nH]1	-13.9	5.5*	4.0	0.1	-0.2	-4.0
Cc1ccc(CNCCc2ccc(S(N)(=O)=O)cc2)s1	-11.5	0.7	-16.5	0.2	.	.
CN(CC(=O)NCc1ccccn1)c1nnc(N2CCCC2=O)s1	2.1	0.6	8.2	0.0	.	.
O=C(NCc1ccccc1)c1cc2cc([N+](=O)[O-])ccc2oc1=O	-1.6	12.8*	-0.4	0.1	-0.3	4.2
NS(=O)(=O)c1ccc(CCNC(=O)CSc2nc(NC3CCCCC3)c3ccccc3n2)cc1	1.9	5.1*	4.0	0.1	-0.8	-4.1
CCC(Sc1nc2cc3c(cc2c(=O)n1CCCCCC(=O)NCc1ccc(OC)cc1)OCO3)C(=O)NCc1ccco1 (configuration not stated)	0.0	5.0*	0.1	0.0	-0.6	-3.0
Cc1cc(NC(=O)c2ccc(C)s2)n(-c2nc3ccccc3[nH]2)n1	0.1	5.3*	3.2	0.2	0.1	1.6
Cc1sc2nc(C3CC3)nc(SCC(=O)N3CCOCC3)c2c1C	11.4	-1.2	2.3	-0.2	.	.
CC(=O)NCCNC(=O)c1ccccc1C	-1.4	-0.5	3.1	0.0	.	.
Nc1cccc2c1C(=O)N(C(=O)c1ccccc1Br)C2=O	-1.5	2.0	-6.1	0.2	.	.
Cn1cccc1/C=C1\SC(=S)NC1=O	-2.3	5.1*	11.3	-0.3	0.2	-6.0
Clc1ccccc1/C=N/Nc1nncc(-c2ccccc2)n1	-25.6	6.2*	-6.3	-0.6	0.3	0.1
CCNc1nc(NCc2cccnc2)c2ncn(C(C)C)c2n1	-0.1	-0.7	5.0	-0.1	.	.

Compound activity deposited in PubChem by The Scripps Research Institute Molecular Screening Center.
